For three molecules, AC50 and outcome results are on record in PubChem BioAssay AID2284078 (EPA ToxCast).

The structures appear in SMILES notation. Activity calls are given as the source filed them. How the source made its calls: active means hit-call score of the fitted dose curve at least 0.9, where 1 is the maximum; inactive means score below 0.9.

The target of this assay is human CHK1 (CHEK1) CAMK Kinase, CHEK1 (gene 1111) (UniProt O14757). Description: ERF_TW_ENZ_hCHK1: Eurofins (ERF) Enzymatic Radiometric [10 uM ATP] KinaseProfiler LeadHunter Assay for human CHK1 (CHEK1) CAMK Kinase. As for the experimental part: ERF_TW_ENZ_hCHK1 is a biochemical, single-readout assay that uses extracted gene-proteins in a cell-free assay. Measurements were taken 0.5 hour after chemical dosing in a 96-well plate. See CHK1 Human CAMK Kinase Enzymatic Radiometric Assay [10 uM ATP], Panlabs.ERF_TW_ENZ_hCHK1 is an assay component calculated from the ERF_TW_ENZ_hCHK1 assay. It is designed to measure enzyme activity using a type of enzyme reporter as detected by scintillation counting with radiometry technology.Data from the assay component ERF_TW_ENZ_hCHK1 was analyzed at the assay endpoint, ERF_TW_ENZ_hCHK1, in the positive analysis fitting direction relative to DMSO as the negative control and baseline of activity. Using a type of enzyme reporter, loss-of-signal activity can be used to understand changes in enzymatic activity as they relate to gene CHEK1. To generalize the intended target to other relatable targets, this assay endpoint is annotated to the kinase intended target family, where the subfamily is serine/threonine kinase.
Sequence of human CHK1 (CHEK1) CAMK Kinase, CHEK1 (gene 1111) (O14757 whole entry, looked up): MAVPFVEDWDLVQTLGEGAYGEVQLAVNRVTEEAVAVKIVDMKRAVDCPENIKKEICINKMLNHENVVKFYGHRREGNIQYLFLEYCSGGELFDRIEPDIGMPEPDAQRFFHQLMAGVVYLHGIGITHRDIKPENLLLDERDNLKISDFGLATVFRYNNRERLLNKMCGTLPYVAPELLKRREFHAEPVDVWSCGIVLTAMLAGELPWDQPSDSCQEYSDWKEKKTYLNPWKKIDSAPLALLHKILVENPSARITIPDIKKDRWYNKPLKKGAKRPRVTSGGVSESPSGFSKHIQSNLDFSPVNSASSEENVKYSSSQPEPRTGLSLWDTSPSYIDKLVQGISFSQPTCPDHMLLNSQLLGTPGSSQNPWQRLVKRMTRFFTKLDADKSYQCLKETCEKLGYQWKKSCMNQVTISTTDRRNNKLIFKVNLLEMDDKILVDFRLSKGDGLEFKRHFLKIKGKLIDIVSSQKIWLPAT
CHK1 (h) is incubated with 8 mM MOPS pH 7.0, 0.2 mM EDTA, 200 uM […], 10 mM MgAcetate and [gamma-33P]-ATP (specific activity and concentration as required). The reaction is initiated by the addition of the Mg/ATP mix. After incubation for 40 minutes at room temperature, the reaction is stopped by the addition of phosphoric acid to a concentration of 0.5%. An aliquot of the reaction is then spotted onto a filter and washed four times for 4 minutes in 0.425% phosphoric acid and once in methanol prior to drying and scintillation counting. Test Sample Requirements: Compound should be supplied in 100%DMSO. We require a stock solution at a concentration of at least 50x higher than the Final Assay Concentration of your cpd. A 10mM stock is also acceptable. When ordering fewer than 60 kinase assays, we need 120uL of 50x concentrated stock. For more than 60 assays, we need 420uL of 50xcc stock. Please apply the conversion if you provide 10mM stock solution or compounds in powder form (pre-weighed is required). From 50 cpds supplied as solids, the TAT will be extended.
As usually defined, the AC50 is the concentration at which the activity in the assay is half-maximal. For the molecule `O=C(/C=C/c1ccc(O)cc1)CC(=O)/C=C/c1ccc(O)cc1`, the AC50 was 2950 nM (active). As for `COc1cc(/C=C/C(=O)CC(=O)/C=C/c2ccc(O)c(OC)c2)ccc1O`, the AC50 is 2590 nM (active). Turning to `COc1cc(CCC(=O)CC(=O)CCc2ccc(O)c(OC)c2)ccc1O`, the result was inactive.
